Structures are written as SMILES. About 83,000 compounds went through this panel and 20% of them were active in at least one assay; those are over-represented in the sample as a whole.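 Values shown are percent growth following 48 h exposure of cells in 96-well plates to a single concentration of compound; below 10 was considered active.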 Unmarked numbers belong to inactive results. The source made the active and inactive calls.

For 15 molecules, growth results are on record in PubChem BioAssay (NCI).

Among the test systems are SK-MEL-2 melanoma; EKVX NSCLC; SN12C renal; UO-31 renal; TK-10 renal; ACHN renal; A498 renal; CCRF-CEM leukemia; MOLT-4 leukemia; CAKI-1 renal.
Common to all, as to experiment: NCI-60 one-dose screen, 48 h (100 = growth as untreated, 0 = no growth, -100 = all killed)
What all share (conditions): 10 µM unless noted

For `CCOC(=O)C1=C(C(=O)c2ccc(Br)cc2)C(c2ccc(Br)cc2)NC(=S)N1` (stereo unspecified), the growth with SK-MEL-2 melanoma is 110%; in the test with EKVX NSCLC it was 104%; with SN12C renal it was 98.3%; with UO-31 renal, 76.8%; with TK-10 renal, 130%; in the test with ACHN renal, 97.6%. The results for the growth with A498 renal and with CCRF-CEM leukemia were 90.6% and 114%, respectively.
Take `C#C[C@]1(O)CC[C@H]2[C@@H]3CC=C4c5nc(Nc6ccccn6)sc5CC[C@]4(C)[C@H]3CC[C@@]21C`: the growth was -29.6% (active) in the test on SK-MEL-2 melanoma; 2.77% (active) with EKVX NSCLC; 32.1% with SN12C renal; -24.4% (active) in the test on UO-31 renal; 12.3% in the test with TK-10 renal; 21.6% in the test on ACHN renal. The growth was -49% (active) in the test with A498 renal and 0.227% (active) in the test with CCRF-CEM leukemia.
Consider `O=C(Nc1cc(-c2cccnc2)nc(NCCCN2CCOCC2)n1)c1cc(Br)cc(C(F)(F)F)c1`, for which the growth in the test with SK-MEL-2 melanoma is 81.3%; in the test with EKVX NSCLC, 77.4%; with SN12C renal, 67.2%; in the test on UO-31 renal it was 42%; in the test on TK-10 renal, 65.4%; in the test on ACHN renal, 75.6%. Moreover, the figures for the growth with A498 renal, in the test on CCRF-CEM leukemia and in the test on MOLT-4 leukemia were 53.7%, 42.8% and 45.1%, respectively.
As for `COc1cc(NCc2cn(-c3ccc(C(=O)O)cc3)nc2-c2ccc(C(=O)O)cc2)cc(OC)c1OC`, the growth in the test with SK-MEL-2 melanoma was 102%; in the test on EKVX NSCLC it was 93.1%; with SN12C renal it was 94.7%; with UO-31 renal it was 88.9%; in the test on TK-10 renal it was 91.6%; with ACHN renal, 102%. In addition, the growth in the test with A498 renal was 66%; in the test with CCRF-CEM leukemia it was -17.9% (active); with MOLT-4 leukemia it was 110%.
For the molecule `COc1ccc(-c2ccc(NNC(=O)c3ccc(F)cc3)nn2)cc1OC`, the growth with SK-MEL-2 melanoma was 93.5%; with EKVX NSCLC, 40.5%; in the test with SN12C renal, 57.1%; in the test on UO-31 renal it was 34.8%; in the test on TK-10 renal, 43.7%; with ACHN renal, 54.8%. Besides, the growth is 2.09% (active) in the test with A498 renal, 79.5% in the test with CCRF-CEM leukemia and 60.2% in the test on MOLT-4 leukemia.
Consider `Cn1c(=O)c(C#N)c(-c2ccco2)n2c(S(=O)(=O)Cc3ccccc3)nnc12`, for which the growth with SK-MEL-2 melanoma was 58.5%; in the test on EKVX NSCLC it was 99.7%; with SN12C renal, 110%; in the test with UO-31 renal, 41.4%; with TK-10 renal it was 78.3%; in the test on ACHN renal, 65.9%. Moreover, the growth in the test on A498 renal was 84.8%; in the test on CCRF-CEM leukemia, 77.4%; with MOLT-4 leukemia it was 102%.
With `Cc1ccc(-c2cc(O)c(-c3ccc(C)cc3C)cc2O)c(C)c1`, the growth in the test with SK-MEL-2 melanoma was 91.8%; in the test with EKVX NSCLC, 56.6%; in the test with SN12C renal, 68.9%; in the test on UO-31 renal, 64.5%; in the test with TK-10 renal, 79.1%; in the test on ACHN renal, 73.2%. The values for the growth with CAKI-1 renal, with A498 renal and in the test with MOLT-4 leukemia were 39.7%, 94.3% and 31.7%, respectively.
With `O=C1/C(=C\c2cccn2Cc2ccccc2)c2ccccc2N1c1c(Cl)cccc1Cl`, the growth in the test on SK-MEL-2 melanoma is 45.7%; in the test on EKVX NSCLC, 38.8%; in the test with SN12C renal, 87.3%; with UO-31 renal it was 50.2%; with TK-10 renal it was 22.9%; in the test on ACHN renal it was 53.7%. Also, the growth was 72.9% with A498 renal and 86.6% in the test with MOLT-4 leukemia.
As for `Ic1ccc2[nH]cc(SSc3c[nH]c4ccc(I)cc34)c2c1`, the growth was 74% with SK-MEL-2 melanoma; 23.5% in the test on EKVX NSCLC; 42.1% with SN12C renal; 36.6% with UO-31 renal; -13.3% (active) with TK-10 renal; 16.5% in the test on ACHN renal. Moreover, the growth with A498 renal is 40.7%; in the test with CCRF-CEM leukemia it was 8.16% (active); in the test on MOLT-4 leukemia it was 13.2%.
For the molecule `CC(C)=CCC[C@](C)(O)[C@H]1CC[C@]2(C)[C@@H]1CC[C@@H]1[C@@]3(C)CC/C(=N/O)C(C)(C)[C@@H]3CC[C@]12C`, the growth with SK-MEL-2 melanoma is -23.2% [100 µM] (active); in the test with EKVX NSCLC, 2.6% [100 µM] (active); in the test on SN12C renal, -42.4% [100 µM] (active); in the test with UO-31 renal it was -17.7% [100 µM] (active); with TK-10 renal, -39.1% [100 µM] (active); in the test with ACHN renal, -72% [100 µM] (active). Besides, the results for the growth in the test on A498 renal, in the test with CCRF-CEM leukemia and in the test on MOLT-4 leukemia were -15.7% [100 µM] (active), 23.1% [100 µM] and 2.24% [100 µM] (active), respectively.
Consider `CC(C)CCSC1=CC(=O)c2ccccc2C1=O`, for which the growth with SK-MEL-2 melanoma was 83.1%; in the test on EKVX NSCLC, 81%; with SN12C renal, 90.2%; with UO-31 renal, -63.5% (active); with TK-10 renal it was 103%; with ACHN renal it was 11.2%. Moreover, the growth in the test on A498 renal was 98.4%; with CCRF-CEM leukemia it was 0.242% (active); with MOLT-4 leukemia, 16%.
On to `O=C1CC(c2ccc3c(c2)OCO3)Nc2ccccc21` (stereo unspecified), for which the growth is 40.1% with SK-MEL-2 melanoma; 48.1% with EKVX NSCLC; 34.4% in the test with SN12C renal; 43.9% in the test with UO-31 renal; 40.1% in the test with TK-10 renal; 46.9% in the test with ACHN renal. Also, the growth with A498 renal is -11.2% (active); in the test with CCRF-CEM leukemia it was 10.8%; in the test on MOLT-4 leukemia, 62.7%.
For `Nc1cc(C(=O)O)[nH]c(=S)n1`, the growth with SK-MEL-2 melanoma was 98.9%; in the test on EKVX NSCLC, 92.6%; in the test on SN12C renal, 99.7%; in the test on UO-31 renal it was 87.5%; with TK-10 renal, 93.4%; in the test on ACHN renal, 103%. For the same molecule, the growth in the test with A498 renal is 101%; in the test on CCRF-CEM leukemia, 94.5%.
For the molecule `Nn1c(Nc2ccc(S(=O)(=O)Nc3ncccn3)cc2)nnc(/C=C/c2c(O)ccc3ccccc23)c1=O`, the growth in the test on SK-MEL-2 melanoma was 89.2%; with EKVX NSCLC it was 90.9%; in the test with SN12C renal it was 96.8%; with UO-31 renal, 58.6%; with TK-10 renal, 120%; in the test with ACHN renal, 91.9%. In addition, the growth with A498 renal is 93.2%; with CCRF-CEM leukemia, 79.3%; with MOLT-4 leukemia it was 70.7%.
Take `COc1ccc(/C=C(/C2=NCCN2)n2ccc3ccccc32)cc1`: the growth was 99.5% with SK-MEL-2 melanoma; 88.5% with EKVX NSCLC; 88.9% in the test with SN12C renal; 52.9% in the test on UO-31 renal; 85.8% in the test with TK-10 renal; 82.9% with ACHN renal. In addition, the growth is 89% in the test on A498 renal, 86.2% in the test with CCRF-CEM leukemia and 93.2% with MOLT-4 leukemia.
